Measurements reported in the supplement of paper PMC9897528.

Tested on: Scedosporium aurantiacum CBS 136046
Experiment: growth inhibition relative to DMSO control (OD600); higher = more antifungal activity, active = 80 or more; extreme values may be limits of the assay
Conditions: 5 µM; 72 h; 37 °C
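Note: conidia screened in RPMI 1640 medium under 5% CO2, growth read by spectrophotometer, medium with 0.5% DMSO serving as the untreated reference.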

Growth inhibition, inactive:
COC1CC2CCC(C)C(O)(O2)C(=O)C(=O)N2CCCCC2C(=O)OC(C(C)CC2CCC(OCCO)C(OC)C2)CC(=O)C(C)/C=C(\C)C(O)C(OC)C(=O)C(C)CC(C)/C=C/C=C/C=C/1C (stereo not drawn) 10.9%
COCCn1cnc2c(O)nc(Nc3ccccc3)nc21 5.59%
COc1ccc(NC(=O)CC2Sc3ncnn3C2=O)cc1 (stereo not drawn) 0%
Oc1ccc2[nH]c(-c3ccccc3)nc2c1 26.7%
CC1(C)Cc2c(C#N)c(SCCc3ccccc3)nc(N3CCOCC3)c2CO1 27.9%
COc1cc(C)c2c(Oc3cccc(C(F)(F)F)c3)c(OC)cc(NC(C)CCCN)c2n1 (stereo not drawn) 33.4%
C[C@H]1CC[C@@]2(O)C(C)(C)[C@@H]3CC[C@@]2(C)[C@H]1C3 12.7%
COc1cc(NC(=O)CN2C(=O)NC(c3ccccc3)(c3ccccc3)C2=O)cc(OC)c1 0%
CC(C)(C)NC(=O)[C@@H]1CN(Cc2cnc3occc3c2)CCN1C[C@@H](O)C[C@@H](Cc1ccccc1)C(=O)N[C@H]1c2ccccc2C[C@H]1O 1.85%
Cc1c(F)cccc1NC(=O)Nc1ccc(Cl)c(S(=O)(=O)[C@H]2CCCNC2)c1O 4.56%
O=C(Nc1ccc(Cl)c(C(F)(F)F)c1)C(CCCl)C(=O)Nc1ccc(Cl)c(C(F)(F)F)c1 0%
CNC(=O)C1O[C@@H](n2cnc3c(NCc4cccc(I)c4)nc(Cl)nc32)[C@H](O)[C@@H]1O (stereo partly drawn) 3.52%
Cc1ccc(C)c(OCCCCCCN2C[C@H](O)[C@@H](O)[C@H](O)[C@H]2CO)c1 15.9%
COc1ccc(CNC(=O)C2CCN([C@H](C)c3cccc4ccccc34)CC2)cc1 9.67%
O=C(NCc1ccccc1Cl)c1cnc2ccccc2n1 10.6%
COc1ccc(C[C@@H](C)[C@@H](C)Cc2ccc(OC)c(OC)c2)cc1OC 8.67%
CCc1nc(N)nc(N)c1C#CC(C)c1cc(OC)cc(-c2ccncc2)c1 (stereo not drawn) 48.8%
CSC[C@H]1CN(Cc2c[nH]c3c(N)ncnc23)C[C@@H]1O 10.5%
COc1ccc(OCc2ccc(COc3c(Cl)cccc3Cl)cc2)c(Cl)c1 21.7%
CN(C)CC(=O)Nc1ccc2[nH]c(=O)c3ccccc3c2c1 6.77%
CC1=C(/C=C/C(C)=C/C=C/C(C)=C/C(=O)Nc2ccc(O)cc2)C(C)(C)CCC1 14.5%
OB1OCc2cc(Cl)ccc21 6.18%
Cc1cc(CCOc2c(C)cc(-c3nnn(C)n3)cc2C)on1 3.61%
O=C(O)COc1cccc2c1CC[C@](O)(COC(=O)N(c1ccccc1)c1ccccc1)C2 0.943%
COc1cc2c(O)c3c(c(-c4ccc5c(c4)OCO5)c2cc1OC)C(=O)OC3 25%
O=S(=O)(Nc1ccc(O)cc1)c1cccc2cccnc12 13.2%
COc1cc(C2C3=C(CC(C)(C)CC3=O)Nc3ccccc3N2C(C)=O)ccc1OCc1ccccc1 (stereo not drawn) 0.481%
Nc1nc(Nc2ccc3nc(-c4ccc(F)cc4)cc(N)c3c2)cc(-c2ccccc2)n1 17.1%
OC1O[C@H](CSc2ccc(F)cc2)[C@@H](O)[C@H]1O (stereo partly drawn) 16.7%
O=c1oc2ccc(Br)cc2cc1CSc1ncc[nH]1 18.7%
Nc1cc(-c2nc3ccccc3[nH]2)n[nH]c1=O 1.56%
Cc1ccc(Oc2ccccc2-c2csc(N=C3NCCCN3)n2)c(C)c1 68%
CC[N+]1(C/C2=C/CCCCCC2)CCC(NC(=O)C2c3cc(Cl)ccc3Oc3ccc(Cl)cc32)CC1 (stereo not drawn) 9.71%
NC(=O)c1c(N)sc2c1CCCCC2 6.23%
O=C(Nc1nnc(-c2ccc(Cl)cc2)o1)c1nc2ccccc2s1 15.8%
Cc1nc(N(C)C(=O)Cc2ccc(-c3ccccn3)cc2)sc1S(N)(=O)=O 4.79%
COc1ccc2cc3[n+](cc2c1OCCN(CCn1cncn1)Cc1ccc(F)cc1F)CCc1cc2c(cc1-3)OCO2 2.66%
O=S(=O)(Nc1ccccc1)c1ccc(NC(=S)Nc2ccccc2)cc1 24.2%
